Of roughly 8,800 targets only a part is listed; those with a hit were picked by preference. About 0.5% of all pairs of compound and target were hits.

Sequence of UniProt Q9BRQ8 (Q9BRQ8 whole entry, looked up): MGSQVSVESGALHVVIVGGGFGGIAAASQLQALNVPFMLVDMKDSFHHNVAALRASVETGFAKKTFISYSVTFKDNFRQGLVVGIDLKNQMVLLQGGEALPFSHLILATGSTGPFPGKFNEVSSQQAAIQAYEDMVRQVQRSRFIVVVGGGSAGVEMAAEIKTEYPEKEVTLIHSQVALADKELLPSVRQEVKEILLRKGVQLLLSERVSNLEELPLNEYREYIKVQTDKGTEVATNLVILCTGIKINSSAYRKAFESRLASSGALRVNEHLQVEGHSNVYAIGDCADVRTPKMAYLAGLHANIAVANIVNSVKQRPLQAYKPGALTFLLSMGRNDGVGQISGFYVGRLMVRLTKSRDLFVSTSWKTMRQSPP
Sequence of UniProt O14727 (O14727 whole entry, looked up): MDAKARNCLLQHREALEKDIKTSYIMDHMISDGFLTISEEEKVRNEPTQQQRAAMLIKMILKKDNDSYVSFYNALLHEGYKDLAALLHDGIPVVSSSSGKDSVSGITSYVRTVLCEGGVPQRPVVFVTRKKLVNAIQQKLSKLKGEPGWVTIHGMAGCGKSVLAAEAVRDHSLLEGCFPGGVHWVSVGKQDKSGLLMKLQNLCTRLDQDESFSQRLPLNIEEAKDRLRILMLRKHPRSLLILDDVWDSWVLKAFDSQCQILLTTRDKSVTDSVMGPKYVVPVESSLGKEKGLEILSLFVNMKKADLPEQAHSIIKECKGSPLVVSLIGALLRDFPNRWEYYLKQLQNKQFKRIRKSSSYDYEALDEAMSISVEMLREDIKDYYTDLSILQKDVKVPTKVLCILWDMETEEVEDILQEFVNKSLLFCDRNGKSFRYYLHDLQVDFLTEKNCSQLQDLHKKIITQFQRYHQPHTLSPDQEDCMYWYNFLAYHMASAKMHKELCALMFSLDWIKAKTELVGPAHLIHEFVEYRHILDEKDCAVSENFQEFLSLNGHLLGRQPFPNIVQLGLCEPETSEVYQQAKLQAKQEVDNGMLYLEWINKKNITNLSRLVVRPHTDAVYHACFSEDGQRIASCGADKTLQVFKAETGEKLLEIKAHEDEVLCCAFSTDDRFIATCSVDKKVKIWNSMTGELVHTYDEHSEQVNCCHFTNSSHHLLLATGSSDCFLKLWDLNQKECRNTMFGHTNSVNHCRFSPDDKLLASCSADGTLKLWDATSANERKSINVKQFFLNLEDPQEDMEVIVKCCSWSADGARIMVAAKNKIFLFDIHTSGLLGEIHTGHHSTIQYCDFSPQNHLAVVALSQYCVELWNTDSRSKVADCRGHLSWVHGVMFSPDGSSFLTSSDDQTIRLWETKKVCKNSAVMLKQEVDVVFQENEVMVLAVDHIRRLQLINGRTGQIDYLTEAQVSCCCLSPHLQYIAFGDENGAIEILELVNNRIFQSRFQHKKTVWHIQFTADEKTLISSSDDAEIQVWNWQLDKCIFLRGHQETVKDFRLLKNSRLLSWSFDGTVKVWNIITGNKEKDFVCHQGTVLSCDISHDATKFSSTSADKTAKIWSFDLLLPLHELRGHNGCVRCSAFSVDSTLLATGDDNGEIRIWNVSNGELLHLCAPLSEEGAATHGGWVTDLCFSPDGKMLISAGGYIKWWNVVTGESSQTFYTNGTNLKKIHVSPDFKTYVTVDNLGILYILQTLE
Sequence of UniProt O43823 (O43823 whole entry, looked up): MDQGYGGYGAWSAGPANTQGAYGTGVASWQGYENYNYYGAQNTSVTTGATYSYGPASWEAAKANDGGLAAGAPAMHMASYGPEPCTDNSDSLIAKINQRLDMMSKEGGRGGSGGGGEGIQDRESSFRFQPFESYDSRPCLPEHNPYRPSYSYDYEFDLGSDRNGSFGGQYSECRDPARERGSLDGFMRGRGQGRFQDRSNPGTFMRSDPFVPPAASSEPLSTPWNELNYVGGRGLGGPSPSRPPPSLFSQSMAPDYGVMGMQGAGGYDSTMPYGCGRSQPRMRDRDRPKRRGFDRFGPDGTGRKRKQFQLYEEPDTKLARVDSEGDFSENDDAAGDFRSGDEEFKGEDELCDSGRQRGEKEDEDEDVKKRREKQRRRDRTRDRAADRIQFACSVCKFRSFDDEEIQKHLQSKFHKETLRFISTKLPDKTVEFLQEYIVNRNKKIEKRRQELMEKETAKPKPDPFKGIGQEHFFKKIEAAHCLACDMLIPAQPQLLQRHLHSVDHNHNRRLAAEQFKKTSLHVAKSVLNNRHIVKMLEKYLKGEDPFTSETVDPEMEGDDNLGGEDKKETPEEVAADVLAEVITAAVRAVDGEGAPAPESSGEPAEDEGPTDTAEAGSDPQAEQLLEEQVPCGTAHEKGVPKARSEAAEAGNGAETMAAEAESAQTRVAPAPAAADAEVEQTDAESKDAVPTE
Sequence of UniProt Q02252 (Q02252 whole entry, looked up): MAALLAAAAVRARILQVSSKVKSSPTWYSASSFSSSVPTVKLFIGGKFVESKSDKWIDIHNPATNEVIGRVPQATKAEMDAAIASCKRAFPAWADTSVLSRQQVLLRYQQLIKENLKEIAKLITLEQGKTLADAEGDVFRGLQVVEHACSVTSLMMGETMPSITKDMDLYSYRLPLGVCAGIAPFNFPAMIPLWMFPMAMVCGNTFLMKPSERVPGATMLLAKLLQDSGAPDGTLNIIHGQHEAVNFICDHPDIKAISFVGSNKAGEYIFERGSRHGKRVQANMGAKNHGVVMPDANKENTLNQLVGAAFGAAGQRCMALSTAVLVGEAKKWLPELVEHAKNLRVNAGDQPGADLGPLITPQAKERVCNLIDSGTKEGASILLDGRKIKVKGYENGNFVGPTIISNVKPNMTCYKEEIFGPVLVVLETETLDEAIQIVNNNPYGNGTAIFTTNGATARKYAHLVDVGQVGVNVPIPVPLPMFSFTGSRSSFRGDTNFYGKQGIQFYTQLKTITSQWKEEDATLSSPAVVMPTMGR
Sequence of UniProt O43865 (O43865 whole entry, looked up): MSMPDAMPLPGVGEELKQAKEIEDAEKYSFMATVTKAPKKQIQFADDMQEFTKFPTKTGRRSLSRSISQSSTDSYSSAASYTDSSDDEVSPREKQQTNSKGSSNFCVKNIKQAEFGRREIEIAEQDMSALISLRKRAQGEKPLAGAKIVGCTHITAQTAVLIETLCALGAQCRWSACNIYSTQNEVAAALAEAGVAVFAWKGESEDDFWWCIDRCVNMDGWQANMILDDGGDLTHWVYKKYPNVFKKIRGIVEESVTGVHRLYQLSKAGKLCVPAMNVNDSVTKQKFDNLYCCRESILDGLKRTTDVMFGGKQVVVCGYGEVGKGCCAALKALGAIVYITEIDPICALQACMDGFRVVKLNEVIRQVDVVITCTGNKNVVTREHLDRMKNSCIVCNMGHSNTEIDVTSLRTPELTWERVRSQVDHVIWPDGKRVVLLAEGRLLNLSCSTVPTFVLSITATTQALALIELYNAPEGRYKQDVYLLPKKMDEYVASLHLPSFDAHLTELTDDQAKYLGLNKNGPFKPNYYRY
Sequence of UniProt Q96NW4 (Q96NW4 whole entry, looked up): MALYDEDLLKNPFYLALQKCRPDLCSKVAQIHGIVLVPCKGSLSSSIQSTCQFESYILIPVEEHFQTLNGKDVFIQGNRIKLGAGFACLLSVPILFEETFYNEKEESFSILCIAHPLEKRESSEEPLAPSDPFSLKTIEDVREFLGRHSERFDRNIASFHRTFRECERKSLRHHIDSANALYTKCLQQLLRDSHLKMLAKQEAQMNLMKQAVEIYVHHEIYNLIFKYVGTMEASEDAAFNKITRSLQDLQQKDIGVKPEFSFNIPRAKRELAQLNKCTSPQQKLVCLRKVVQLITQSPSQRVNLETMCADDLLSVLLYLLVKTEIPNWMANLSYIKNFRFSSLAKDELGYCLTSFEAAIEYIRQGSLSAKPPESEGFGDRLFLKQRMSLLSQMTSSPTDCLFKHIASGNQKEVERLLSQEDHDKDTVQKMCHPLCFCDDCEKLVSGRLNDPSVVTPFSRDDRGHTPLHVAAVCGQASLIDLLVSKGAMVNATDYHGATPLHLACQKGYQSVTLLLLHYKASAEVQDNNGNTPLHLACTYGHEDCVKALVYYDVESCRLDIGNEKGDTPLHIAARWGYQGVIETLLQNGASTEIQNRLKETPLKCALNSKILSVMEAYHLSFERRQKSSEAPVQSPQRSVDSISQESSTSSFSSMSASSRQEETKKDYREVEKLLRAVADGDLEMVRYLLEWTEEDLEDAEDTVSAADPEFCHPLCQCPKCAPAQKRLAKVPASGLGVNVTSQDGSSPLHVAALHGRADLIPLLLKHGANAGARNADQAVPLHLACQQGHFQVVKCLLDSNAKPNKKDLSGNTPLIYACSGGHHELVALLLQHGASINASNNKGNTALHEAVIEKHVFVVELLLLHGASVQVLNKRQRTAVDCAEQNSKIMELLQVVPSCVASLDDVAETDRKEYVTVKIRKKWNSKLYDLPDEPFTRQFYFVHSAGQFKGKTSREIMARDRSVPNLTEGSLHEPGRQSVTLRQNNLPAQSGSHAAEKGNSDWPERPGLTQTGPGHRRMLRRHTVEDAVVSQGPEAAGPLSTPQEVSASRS
Sequence of UniProt Q9NXU5 (Q9NXU5 whole entry, looked up): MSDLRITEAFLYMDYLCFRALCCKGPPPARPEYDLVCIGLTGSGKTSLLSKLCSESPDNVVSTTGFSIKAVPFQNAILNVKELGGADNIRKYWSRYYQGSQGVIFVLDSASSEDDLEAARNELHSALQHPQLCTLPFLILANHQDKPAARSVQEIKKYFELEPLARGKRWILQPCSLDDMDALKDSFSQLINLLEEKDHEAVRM
Sequence of UniProt P17707 (P17707 whole entry, looked up): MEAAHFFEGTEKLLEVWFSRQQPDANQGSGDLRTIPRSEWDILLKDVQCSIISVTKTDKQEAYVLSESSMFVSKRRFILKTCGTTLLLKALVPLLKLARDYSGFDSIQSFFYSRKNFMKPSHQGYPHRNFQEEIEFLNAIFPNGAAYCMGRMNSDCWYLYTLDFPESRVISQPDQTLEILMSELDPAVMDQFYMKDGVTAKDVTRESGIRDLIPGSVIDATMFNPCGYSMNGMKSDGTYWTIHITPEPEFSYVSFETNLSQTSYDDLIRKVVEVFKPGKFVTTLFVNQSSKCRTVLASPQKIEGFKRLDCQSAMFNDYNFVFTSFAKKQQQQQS

Compound in this test: CN1CC[C@H](c2c(O)cc(O)c3c(=O)cc(-c4ccccc4Cl)oc23)[C@H](O)C1 [alvocidib]
In words: log2 fold change, soluble protein after heating vs DMSO (PISA); higher = thermal stabilisation; K562 lysate, 10 uM; active = over 0.2 and 3.5 SD of the protein, either way, in both replicates (recomputed). In a few lines: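 Quantification was by TMTpro 16plex LC-MS/MS with equalised channel sums, applied to the supernatant after 21,000xg for 90 min. Samples were crude K562 extract at 1 mg/mL protein in PBS pH 7.4 with 1 mM MgCl2, treated with 10 μM compound for 30 min, heated for 3 min across 48°C-58°C, pooled and brought to 0.5% NP-40 at 4°C. Values are log-two fold changes in thermal stability relative to solvent controls, from duplicates.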
For the target ABCF3 (UniProt Q9NUQ8), the log2 fold change was 0.013 (inactive).

Regarding AP3D1 isoform 5 (UniProt O14617), the log2 fold change is -0.02 (inactive).

APAF1 (UniProt O14727): the log2 fold change was -0.006 (inactive).

As to AGL (UniProt P35573), the log2 fold change is 0.046 (inactive).

In the case of ANKRD27 (UniProt Q96NW4), the log2 fold change was -0.056 (inactive).

AKR1B1 (UniProt P15121): the log2 fold change was 0.033 (inactive).

Regarding AFF1 isoform 2 (UniProt P51825), the log2 fold change is -0.157 (inactive).

Consider ANXA1 (UniProt P04083), for which the log2 fold change is -0.025 (inactive).

Consider AARS2 (UniProt Q5JTZ9), for which the log2 fold change is 0.064 (inactive).

As to AKAP8L (UniProt Q9ULX6), the log2 fold change was -0.003 (inactive).

As to AHCYL1 (UniProt O43865), the log2 fold change is 0.025 (inactive).

As for ADRM1 (UniProt Q16186), the log2 fold change was 0.009 (inactive).

Regarding ALDH6A1 (UniProt Q02252), the log2 fold change is -0.044 (inactive).

Consider ACACA isoform 4 (UniProt Q13085), for which the log2 fold change was 0.016 (inactive).

For ASCC2 (UniProt Q9H1I8), the log2 fold change was -0.009 (inactive).

Regarding ACBD6 (UniProt Q9BR61), the log2 fold change was -0.009 (inactive).

ALG13 (UniProt Q9NP73): the log2 fold change was -0.039 (inactive).

Take AMD1 (UniProt P17707): the log2 fold change is -0.039 (inactive).

With AK4 (UniProt P27144), the log2 fold change is 0.025 (inactive).

Consider AIFM2 (UniProt Q9BRQ8), for which the log2 fold change was -0.032 (inactive).

Turning to ASB6 (UniProt Q9NWX5), the log2 fold change is 0.097 (inactive).

For the target ABCF2 isoform 2 (UniProt Q9UG63), the log2 fold change is 0.004 (inactive).

ARGLU1 (UniProt Q9NWB6): the log2 fold change was -0.119 (inactive).

Consider ABL2 (UniProt P42684), for which the log2 fold change is 0.007 (inactive).

In the case of AKT1 (UniProt P31749), the log2 fold change is -0.002 (inactive).

Take AFF4 (UniProt Q9UHB7): the log2 fold change was -0.235 (inactive).

Take ARL1 (UniProt P40616): the log2 fold change was -0.017 (inactive).

As for AKAP8 (UniProt O43823), the log2 fold change is -0.031 (inactive).

Turning to ACLY (UniProt P53396), the log2 fold change was 0.022 (inactive).

Take ACACB (UniProt O00763): the log2 fold change is -0.04 (inactive).

In the case of ARL15 (UniProt Q9NXU5), the log2 fold change was 0.177 (inactive).

Regarding ACAA1 (UniProt P09110), the log2 fold change was -0.027 (inactive).

As for ACADM isoform 2 (UniProt P11310), the log2 fold change was -0.022 (inactive).

On to ALDH18A1 (UniProt P54886), for which the log2 fold change was -0.005 (inactive).

On to AGPS (UniProt O00116), for which the log2 fold change was -0.011 (inactive).

These data come from the supplement of paper PMC10849652.
